# What was measured:
# Experiment in all cases: DAPPL (digital affinity profiling via proximity ligation, sequencing); 10 mM Tris-HCl pH 7.5, 50 mM NaCl, 1 mM DTT, 4% glycerol, room temperature, 30 min; GST-TFs on glutathione beads, 16-mer random dsDNA library, 0.1% formaldehyde crosslink after washing; high values mean tight binding
# Settings in all cases: protein: recombinant; tags: N-terminal GST; dsDNA, one strand shown
# FLI1 = biological target: T1, FLI1 (Homo sapiens, UniProt Q01543 1-452)
# T1 sequence: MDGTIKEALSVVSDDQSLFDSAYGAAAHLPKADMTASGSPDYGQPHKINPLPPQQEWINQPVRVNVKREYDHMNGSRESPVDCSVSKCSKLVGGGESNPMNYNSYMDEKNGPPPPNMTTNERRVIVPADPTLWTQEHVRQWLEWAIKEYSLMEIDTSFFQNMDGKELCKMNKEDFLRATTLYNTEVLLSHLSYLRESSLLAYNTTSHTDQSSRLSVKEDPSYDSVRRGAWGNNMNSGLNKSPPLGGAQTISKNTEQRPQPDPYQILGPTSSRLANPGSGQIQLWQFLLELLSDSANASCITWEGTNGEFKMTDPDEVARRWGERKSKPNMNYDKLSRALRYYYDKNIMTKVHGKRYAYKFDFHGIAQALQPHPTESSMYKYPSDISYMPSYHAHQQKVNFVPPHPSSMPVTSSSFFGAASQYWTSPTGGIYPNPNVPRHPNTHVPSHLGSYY
# Method in brief: (§1)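 Binding signal is defined as a hexamer's read frequency for one factor over its frequency for the tag-only sample. To obtain reads, GST-fused human transcription factors were expressed in yeast, captured on glutathione beads, barcoded with DNA and pooled with that sample. Pools met 200 nmole of a 16-mer random double-stranded DNA library in Tris/NaCl/DTT/glycerol buffer for 30 min at room temperature before washing, 0.1% formaldehyde crosslinking, proximity ligation (BsaI/T4 ligase, 1 h, 37 °C), PCR and Illumina NextSeq500 sequencing.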
# ELK1 = biological target: T2, ELK1 (Homo sapiens, UniProt P19419 1-428)
# T2 sequence: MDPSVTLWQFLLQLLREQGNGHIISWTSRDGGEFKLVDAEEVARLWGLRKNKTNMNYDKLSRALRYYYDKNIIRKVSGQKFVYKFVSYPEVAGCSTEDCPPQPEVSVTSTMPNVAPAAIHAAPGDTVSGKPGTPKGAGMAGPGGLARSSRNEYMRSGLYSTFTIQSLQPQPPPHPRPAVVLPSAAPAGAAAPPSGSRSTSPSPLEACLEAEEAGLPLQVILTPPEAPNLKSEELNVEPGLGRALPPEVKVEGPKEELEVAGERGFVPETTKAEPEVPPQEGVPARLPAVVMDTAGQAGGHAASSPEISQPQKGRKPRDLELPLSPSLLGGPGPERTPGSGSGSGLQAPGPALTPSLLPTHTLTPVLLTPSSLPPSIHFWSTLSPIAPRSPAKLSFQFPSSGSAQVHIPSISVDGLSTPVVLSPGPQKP
# Method in brief: as §1
# GABPA = biological target: T3, GABPA (Homo sapiens, UniProt Q06546 1-454)
# T3 sequence: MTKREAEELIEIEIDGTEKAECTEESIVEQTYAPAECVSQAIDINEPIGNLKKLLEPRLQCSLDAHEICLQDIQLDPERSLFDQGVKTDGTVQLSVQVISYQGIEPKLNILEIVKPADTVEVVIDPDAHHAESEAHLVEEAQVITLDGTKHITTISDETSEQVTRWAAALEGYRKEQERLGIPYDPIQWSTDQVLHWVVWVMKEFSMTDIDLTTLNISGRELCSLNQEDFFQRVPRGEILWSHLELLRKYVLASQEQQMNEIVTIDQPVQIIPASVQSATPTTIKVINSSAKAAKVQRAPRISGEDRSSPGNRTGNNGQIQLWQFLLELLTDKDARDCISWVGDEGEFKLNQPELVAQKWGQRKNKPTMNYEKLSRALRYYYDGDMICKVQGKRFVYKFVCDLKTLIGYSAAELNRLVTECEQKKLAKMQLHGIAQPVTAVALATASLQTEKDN
# Method in brief: as §1
# ERG = biological target: T4, ERG (Homo sapiens, UniProt P11308 1-479)
# T4 sequence: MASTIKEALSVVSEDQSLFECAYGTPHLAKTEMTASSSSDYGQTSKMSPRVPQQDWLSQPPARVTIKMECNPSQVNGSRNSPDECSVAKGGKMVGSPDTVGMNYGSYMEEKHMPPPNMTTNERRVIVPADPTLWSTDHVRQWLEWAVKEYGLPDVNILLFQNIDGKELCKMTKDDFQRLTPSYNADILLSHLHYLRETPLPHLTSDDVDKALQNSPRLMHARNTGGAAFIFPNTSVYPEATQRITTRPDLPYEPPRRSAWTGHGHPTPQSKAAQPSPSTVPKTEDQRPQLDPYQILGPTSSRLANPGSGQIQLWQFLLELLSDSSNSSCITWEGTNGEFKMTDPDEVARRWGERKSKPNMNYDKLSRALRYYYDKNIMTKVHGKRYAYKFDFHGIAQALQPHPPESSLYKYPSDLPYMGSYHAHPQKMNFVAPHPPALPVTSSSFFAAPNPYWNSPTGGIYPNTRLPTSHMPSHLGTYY
# Method in brief: as §1
# ELF1 = ELF1 (Homo sapiens, UniProt P32519 1-619)
# Method in brief: as §1
# EHF = biological target: T5, EHF (Homo sapiens, UniProt Q9NZC4 1-300)
# T5 sequence: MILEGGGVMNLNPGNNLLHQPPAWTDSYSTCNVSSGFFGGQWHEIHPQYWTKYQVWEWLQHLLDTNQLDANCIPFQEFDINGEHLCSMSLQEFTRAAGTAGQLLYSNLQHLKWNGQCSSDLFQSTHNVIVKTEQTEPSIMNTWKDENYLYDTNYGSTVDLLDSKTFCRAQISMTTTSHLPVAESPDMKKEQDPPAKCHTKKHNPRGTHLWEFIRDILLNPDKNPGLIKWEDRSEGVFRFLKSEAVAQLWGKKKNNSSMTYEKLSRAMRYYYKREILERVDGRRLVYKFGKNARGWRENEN
# Method in brief: as §1
# SPI1 = SPI1 (Homo sapiens, UniProt P17947 1-270)
# Method in brief: as §1
# SPIB = SPIB (Homo sapiens, UniProt Q01892 1-262)
# Method in brief: as §1
# ELK3 = biological target: T6, ELK3 (Homo sapiens, UniProt P41970 1-407)
# T6 sequence: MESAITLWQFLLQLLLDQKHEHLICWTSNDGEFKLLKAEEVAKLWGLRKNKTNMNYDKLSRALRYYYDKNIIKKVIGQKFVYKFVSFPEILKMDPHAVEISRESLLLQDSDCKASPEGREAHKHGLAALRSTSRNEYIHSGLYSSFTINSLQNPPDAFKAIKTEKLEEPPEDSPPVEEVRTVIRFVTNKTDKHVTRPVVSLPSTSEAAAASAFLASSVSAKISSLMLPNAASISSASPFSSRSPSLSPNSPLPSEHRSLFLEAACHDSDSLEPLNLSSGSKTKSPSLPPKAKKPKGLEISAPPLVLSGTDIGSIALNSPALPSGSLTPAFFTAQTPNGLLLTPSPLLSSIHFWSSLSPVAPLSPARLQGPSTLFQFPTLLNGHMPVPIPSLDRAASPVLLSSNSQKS
# Method in brief: as §1
# FEV = biological target: T7, FEV (Homo sapiens, UniProt Q99581 1-238)
# T7 sequence: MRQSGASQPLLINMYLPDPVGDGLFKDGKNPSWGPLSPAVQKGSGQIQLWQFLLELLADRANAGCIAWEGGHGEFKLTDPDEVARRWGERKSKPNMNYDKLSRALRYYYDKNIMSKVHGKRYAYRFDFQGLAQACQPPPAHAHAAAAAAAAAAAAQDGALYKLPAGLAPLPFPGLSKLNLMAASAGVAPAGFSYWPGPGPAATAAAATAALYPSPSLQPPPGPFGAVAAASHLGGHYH
# Method in brief: as §1
# ETV5 = ETV5 (Homo sapiens, UniProt P41161 1-510)
# Method in brief: as §1
# ELF4 = ELF4 (Homo sapiens, UniProt Q99607 1-663)
# Method in brief: as §1
# ETV1 = ETV1 (Homo sapiens, UniProt P50549 1-477)
# Method in brief: as §1
# ERF = biological target: T8, ERF (Homo sapiens, UniProt P50548 1-548)
# T8 sequence: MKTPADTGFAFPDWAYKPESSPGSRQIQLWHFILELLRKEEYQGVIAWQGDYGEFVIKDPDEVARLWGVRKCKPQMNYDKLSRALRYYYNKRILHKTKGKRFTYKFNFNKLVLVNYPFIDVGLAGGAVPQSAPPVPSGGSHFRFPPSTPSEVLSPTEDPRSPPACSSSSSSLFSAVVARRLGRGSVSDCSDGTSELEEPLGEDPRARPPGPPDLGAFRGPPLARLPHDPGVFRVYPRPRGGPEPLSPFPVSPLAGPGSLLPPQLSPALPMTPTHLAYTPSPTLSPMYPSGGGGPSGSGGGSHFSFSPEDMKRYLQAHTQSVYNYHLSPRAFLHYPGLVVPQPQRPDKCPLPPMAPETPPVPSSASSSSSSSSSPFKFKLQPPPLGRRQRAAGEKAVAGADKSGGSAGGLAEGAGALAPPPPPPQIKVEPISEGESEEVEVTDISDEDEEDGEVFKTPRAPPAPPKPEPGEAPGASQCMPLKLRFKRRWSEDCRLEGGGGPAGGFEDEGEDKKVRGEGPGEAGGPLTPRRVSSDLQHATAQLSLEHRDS
# Method in brief: as §1
# ETV3L = biological target: T9, ETV3L (Homo sapiens, UniProt Q6ZN32 1-361)
# T9 sequence: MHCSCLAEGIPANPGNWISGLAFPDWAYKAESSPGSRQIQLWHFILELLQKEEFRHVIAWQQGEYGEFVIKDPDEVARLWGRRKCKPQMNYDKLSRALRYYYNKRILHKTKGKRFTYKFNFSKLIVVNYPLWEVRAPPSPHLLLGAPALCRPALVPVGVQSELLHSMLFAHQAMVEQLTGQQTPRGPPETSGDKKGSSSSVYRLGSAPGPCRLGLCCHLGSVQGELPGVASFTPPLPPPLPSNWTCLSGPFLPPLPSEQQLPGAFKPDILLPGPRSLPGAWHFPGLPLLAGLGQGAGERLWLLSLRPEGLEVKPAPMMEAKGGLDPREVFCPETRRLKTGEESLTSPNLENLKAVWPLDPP
# Method in brief: as §1
# ETS2 = biological target: T10, ETS2 (Homo sapiens, UniProt P15036 1-469)
# T10 sequence: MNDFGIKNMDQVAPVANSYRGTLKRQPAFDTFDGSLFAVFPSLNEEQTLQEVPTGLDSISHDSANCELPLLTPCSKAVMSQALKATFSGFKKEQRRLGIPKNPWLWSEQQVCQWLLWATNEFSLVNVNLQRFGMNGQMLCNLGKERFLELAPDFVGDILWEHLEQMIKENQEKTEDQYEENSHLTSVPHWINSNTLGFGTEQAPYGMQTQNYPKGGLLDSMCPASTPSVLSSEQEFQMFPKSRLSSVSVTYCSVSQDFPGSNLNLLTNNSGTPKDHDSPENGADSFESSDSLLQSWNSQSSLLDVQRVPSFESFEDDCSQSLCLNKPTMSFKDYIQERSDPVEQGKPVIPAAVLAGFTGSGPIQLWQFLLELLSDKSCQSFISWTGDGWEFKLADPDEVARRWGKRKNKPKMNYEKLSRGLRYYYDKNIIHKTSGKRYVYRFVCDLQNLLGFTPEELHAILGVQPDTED
# Method in brief: as §1
# SPDEF = biological target: T11, SPDEF (Homo sapiens, UniProt O95238 1-335)
# T11 sequence: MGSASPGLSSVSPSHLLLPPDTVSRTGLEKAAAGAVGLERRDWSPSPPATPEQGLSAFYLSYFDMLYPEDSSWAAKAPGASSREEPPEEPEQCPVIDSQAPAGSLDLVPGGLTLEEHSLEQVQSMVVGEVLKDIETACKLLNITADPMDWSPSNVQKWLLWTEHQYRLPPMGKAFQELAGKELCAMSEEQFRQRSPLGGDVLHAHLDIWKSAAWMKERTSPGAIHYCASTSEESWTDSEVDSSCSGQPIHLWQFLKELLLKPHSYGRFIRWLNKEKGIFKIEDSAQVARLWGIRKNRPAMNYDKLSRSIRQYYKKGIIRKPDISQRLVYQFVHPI
# Method in brief: as §1
# ETV3 = biological target: T12, ETV3 (Homo sapiens, UniProt P41162-2 1-143)
# T12 sequence: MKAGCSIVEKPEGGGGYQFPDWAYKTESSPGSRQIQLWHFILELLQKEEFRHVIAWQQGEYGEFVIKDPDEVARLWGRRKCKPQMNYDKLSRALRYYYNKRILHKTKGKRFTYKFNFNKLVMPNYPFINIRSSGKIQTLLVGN
# Method in brief: as §1
# ETV6 = ETV6 (Homo sapiens, UniProt P41212 1-452)
# Method in brief: as §1
# Chain of ELF1 (P32519 whole entry): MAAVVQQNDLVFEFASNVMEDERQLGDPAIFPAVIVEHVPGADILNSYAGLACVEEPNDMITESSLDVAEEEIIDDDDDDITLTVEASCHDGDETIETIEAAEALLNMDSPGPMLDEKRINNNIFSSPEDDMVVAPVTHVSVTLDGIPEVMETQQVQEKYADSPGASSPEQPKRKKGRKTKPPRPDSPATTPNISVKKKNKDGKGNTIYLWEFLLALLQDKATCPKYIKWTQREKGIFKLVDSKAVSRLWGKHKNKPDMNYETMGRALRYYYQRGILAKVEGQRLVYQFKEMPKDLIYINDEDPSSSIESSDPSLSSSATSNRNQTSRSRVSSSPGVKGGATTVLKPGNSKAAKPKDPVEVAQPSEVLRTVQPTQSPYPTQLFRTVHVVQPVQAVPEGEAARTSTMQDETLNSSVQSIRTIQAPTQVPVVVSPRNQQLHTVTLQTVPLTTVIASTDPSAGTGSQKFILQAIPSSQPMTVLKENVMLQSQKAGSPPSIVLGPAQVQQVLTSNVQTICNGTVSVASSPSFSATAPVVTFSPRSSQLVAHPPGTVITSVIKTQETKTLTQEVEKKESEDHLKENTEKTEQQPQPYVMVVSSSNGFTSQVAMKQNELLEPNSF
# Chain of ETV1 (P50549 whole entry): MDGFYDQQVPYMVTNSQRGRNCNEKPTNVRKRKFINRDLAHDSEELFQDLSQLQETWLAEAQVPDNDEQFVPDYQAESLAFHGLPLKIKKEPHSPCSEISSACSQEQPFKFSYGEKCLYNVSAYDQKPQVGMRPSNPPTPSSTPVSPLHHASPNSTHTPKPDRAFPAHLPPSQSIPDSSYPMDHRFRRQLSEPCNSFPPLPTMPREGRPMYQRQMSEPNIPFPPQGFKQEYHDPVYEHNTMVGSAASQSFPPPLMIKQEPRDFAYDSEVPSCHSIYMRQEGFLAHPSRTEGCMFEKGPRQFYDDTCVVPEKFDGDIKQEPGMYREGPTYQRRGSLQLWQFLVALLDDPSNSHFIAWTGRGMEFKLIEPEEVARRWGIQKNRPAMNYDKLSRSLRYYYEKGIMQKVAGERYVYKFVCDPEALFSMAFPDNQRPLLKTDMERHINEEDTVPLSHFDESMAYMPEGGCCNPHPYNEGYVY
# Chain of SPIB (Q01892 whole entry): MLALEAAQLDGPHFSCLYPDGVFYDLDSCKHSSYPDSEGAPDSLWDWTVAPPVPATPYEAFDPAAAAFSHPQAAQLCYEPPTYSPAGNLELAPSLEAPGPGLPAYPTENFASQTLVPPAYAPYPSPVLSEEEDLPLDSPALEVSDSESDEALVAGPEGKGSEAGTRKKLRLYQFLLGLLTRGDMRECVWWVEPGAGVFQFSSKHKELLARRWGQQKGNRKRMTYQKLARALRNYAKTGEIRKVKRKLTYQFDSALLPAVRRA
# Chain of ETV5 (P41161 whole entry): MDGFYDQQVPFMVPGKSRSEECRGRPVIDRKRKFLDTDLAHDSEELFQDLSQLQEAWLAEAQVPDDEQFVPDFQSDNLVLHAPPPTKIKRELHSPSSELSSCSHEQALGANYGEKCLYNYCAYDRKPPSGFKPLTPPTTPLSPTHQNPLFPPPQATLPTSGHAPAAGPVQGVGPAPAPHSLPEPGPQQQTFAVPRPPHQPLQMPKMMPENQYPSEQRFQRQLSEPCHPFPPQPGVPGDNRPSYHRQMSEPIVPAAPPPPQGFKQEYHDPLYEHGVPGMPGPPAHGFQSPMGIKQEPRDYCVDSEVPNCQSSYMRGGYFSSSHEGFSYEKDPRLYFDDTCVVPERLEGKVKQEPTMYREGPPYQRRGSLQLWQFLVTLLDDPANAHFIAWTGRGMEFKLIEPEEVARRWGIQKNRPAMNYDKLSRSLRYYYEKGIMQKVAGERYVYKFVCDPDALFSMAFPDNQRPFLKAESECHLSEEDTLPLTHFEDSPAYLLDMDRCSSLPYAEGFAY
# Chain of ETV6 (P41212 whole entry): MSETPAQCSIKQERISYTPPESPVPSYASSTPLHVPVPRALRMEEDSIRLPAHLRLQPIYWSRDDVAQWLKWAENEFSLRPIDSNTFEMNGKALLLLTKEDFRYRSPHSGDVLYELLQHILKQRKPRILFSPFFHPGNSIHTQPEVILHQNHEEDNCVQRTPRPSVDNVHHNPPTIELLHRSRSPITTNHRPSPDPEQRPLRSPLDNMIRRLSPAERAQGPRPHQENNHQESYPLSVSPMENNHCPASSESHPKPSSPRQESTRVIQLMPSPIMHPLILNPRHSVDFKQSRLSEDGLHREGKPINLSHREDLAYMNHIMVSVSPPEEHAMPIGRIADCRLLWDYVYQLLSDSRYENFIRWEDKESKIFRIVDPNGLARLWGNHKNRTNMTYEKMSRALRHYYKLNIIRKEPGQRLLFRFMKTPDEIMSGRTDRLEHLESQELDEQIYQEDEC
# Chain of ELF4 (Q99607 whole entry): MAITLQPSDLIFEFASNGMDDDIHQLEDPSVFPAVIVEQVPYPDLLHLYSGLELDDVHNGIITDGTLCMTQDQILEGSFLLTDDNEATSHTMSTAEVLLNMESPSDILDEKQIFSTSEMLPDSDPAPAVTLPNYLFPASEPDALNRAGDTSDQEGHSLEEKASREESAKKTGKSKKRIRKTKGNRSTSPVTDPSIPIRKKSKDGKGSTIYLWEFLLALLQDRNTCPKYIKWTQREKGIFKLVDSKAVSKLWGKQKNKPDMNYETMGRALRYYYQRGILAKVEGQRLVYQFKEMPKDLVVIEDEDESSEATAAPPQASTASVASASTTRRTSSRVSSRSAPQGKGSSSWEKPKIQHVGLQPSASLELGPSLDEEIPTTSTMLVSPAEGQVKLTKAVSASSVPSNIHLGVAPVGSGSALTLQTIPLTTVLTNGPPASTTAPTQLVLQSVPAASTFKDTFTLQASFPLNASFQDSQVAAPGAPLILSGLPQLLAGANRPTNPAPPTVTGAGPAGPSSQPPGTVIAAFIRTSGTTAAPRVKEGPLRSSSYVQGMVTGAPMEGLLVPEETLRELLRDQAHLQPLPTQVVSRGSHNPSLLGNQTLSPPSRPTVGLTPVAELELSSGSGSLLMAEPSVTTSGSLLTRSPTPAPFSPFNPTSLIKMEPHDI
sequence,measurement,setting,value
TACCCC,binding signal,FLI1,"1.14 fold enrichment (6-mer frequency, TF over GST control)"
same,binding signal,ELK1,"1.11 fold enrichment (6-mer frequency, TF over GST control)"
same,binding signal,GABPA,"1.16 fold enrichment (6-mer frequency, TF over GST control)"
same,binding signal,ERG,"1.07 fold enrichment (6-mer frequency, TF over GST control)"
same,binding signal,ELF1,"1.14 fold enrichment (6-mer frequency, TF over GST control)"
same,binding signal,EHF,"1.12 fold enrichment (6-mer frequency, TF over GST control)"
same,binding signal,SPI1,"1.11 fold enrichment (6-mer frequency, TF over GST control)"
same,binding signal,SPIB,"1.09 fold enrichment (6-mer frequency, TF over GST control)"
same,binding signal,ELK3,"1.11 fold enrichment (6-mer frequency, TF over GST control)"
same,binding signal,FEV,"1.07 fold enrichment (6-mer frequency, TF over GST control)"
same,binding signal,ETV5,"1.07 fold enrichment (6-mer frequency, TF over GST control)"
same,binding signal,ELF4,"1.15 fold enrichment (6-mer frequency, TF over GST control)"
same,binding signal,ETV1,"1.06 fold enrichment (6-mer frequency, TF over GST control)"
same,binding signal,ERF,"1.02 fold enrichment (6-mer frequency, TF over GST control)"
same,binding signal,ETV3L,"1.1 fold enrichment (6-mer frequency, TF over GST control)"
same,binding signal,ETS2,"1.21 fold enrichment (6-mer frequency, TF over GST control)"
same,binding signal,SPDEF,"1.02 fold enrichment (6-mer frequency, TF over GST control)"
same,binding signal,ETV3,"1.09 fold enrichment (6-mer frequency, TF over GST control)"
same,binding signal,ETV6,"1.04 fold enrichment (6-mer frequency, TF over GST control)"
